{"source": "PubChem BioAssay (NCATS)", "note": "Several values for one entry are separate records, joined by “and”; a condition that tells them apart may be missing. Equal entries are not always repeated. Inconclusive results are not listed. Entries that show only a call come without a potency. Activity calls are given as the source filed them. Calls follow the shape of the dose curve; as a rule, active = well fitted cell-killing curve with a large enough effect; inconclusive = small, poorly fitted or top-dose-only effect; inactive = flat fitted curve, though single readings scatter.", "data": [{"experiment": "Cellular viability qHTS for adrenocortical cancer (ACC) cell line NCI-H295R (AID 1963990); also: nearly all actives have a fitted effect of over 60% in size", "details": "CellTiter-Glo ATP luminescence, 48 h; series mostly up to 46.1 µM", "source_text": "PI: Naris Nilubol, MD Surgical Oncology Program, National Cancer Institute (NCI) National Institute of Health (NIH), Bethesda, Maryland Adrenocortical cancer (ACC) is a rare malignancy with poor survival outcomes and few treatment options. Currently, mitotane is the only FDA-approved therapy for ACC. Although adjuvant radiation therapy is rarely utilized, it has the potential to improve survival in select cases. Through a quantitative high-throughput drug screen (qHTS), we identified auranofin (AF), a thioredoxin reductase (TXNRD) inhibitor, as a promising candidate drug. This study aims to evaluate whether AF can enhance the efficacy of radiation therapy in the treatment of ACC. Two human ACC cell lines, SW-13 and NCI-H295R, were screened using the National Center for Advancing Translational Sciences (NCATS) Pharmaceutical Collection (NPC) and the Mechanism Interrogation PlatE (MIPE) library (~4,991 compounds). CellTiter-Glo (Cat # G7570, Promega, Madison, WI) was utilized to measure cell viability. Described herein are the results of the corresponding viability assay.\nPROTOCOL TABLE (as described by Inglese J, Shamu CE and Guy RK. 2007) SEQUENCE No. (e.g., 1, 2, 3, etc.); […] (e.g., Cells, Incubation, Reagent, etc.); VALUE; DESCRIPTION. 1; Cells; 5 uL; white, solid-bottom, 1536-well tissue-culture treated plates. 2; Time; overnight culture at 37C with 5% CO2. 3; Compounds and control; 23 nL; Kalypsis pin tool (Wako USA) equipped with a 1536-well pin head to transfer to the assay plates. 4; Time; 48 hours; 37C with 5% CO2. 5; Reagent; 4 uL; CellTiter-Glo luminescent substrate mix. 6; Time; 20 min at room temperature. 7; Detection; Luminescence; ViewLux plate reader NOTES (numbers refer to Sequence numbers above) 1. NCI-H295R cells were harvested from a T175 flask and resuspended in ITS-supplemented DMEM serum-free medium at a concentration of 300 000 cells/mL. Then 5 uL of resuspended cells were dispensed into each well of white, solid-bottom, 1536-well tissue-culture-treated plates using a multidrop combi dispenser. The plates were covered with stainless steel gasket lids. 2-3. The plates were cultured overnight at 37C with 5% CO2. Twenty-three nL of compounds (eight selected concentrations from the NPC / MIPE) or positive control (10 mM stock of bortezomib) in DMSO was transferred to each well of the assay plate using a pin tool (Kalypsys, San Diego, CA, USA). The final concentration of the compounds in the 5 uL assay volume ranged from 0.5 nM to 46 uM. 4-6. After 48 hours of incubation at 37C and 5% CO2, 4 uL of CellTilter-Glo luminescent substrate mix (Promega, Madison, WI, USA) was added to each well. Then the plates were incubated for 20 minutes at room temperature. 7. After incubation, luminescence was measured using a ViewLux plate reader (PerkinElmer, Waltham, MA, USA) with a clear filter was used to measure the number of metabolically competent cells. To determine compound activity in the qHTS assay, the titration-response data for each sample was plotted and modeled by a four-parameter logistic fit yielding IC50 and efficacy (maximal response) values. Raw plate reads for each titration point were normalized relative to positive control ([…], 100% inhibition) and DMSO-only wells (basal, 0%). REFERENCES: Inglese J, Shamu CE and Guy RK, Reporting data from high throughput screening of small molecule libraries, Nature Chemical Biology, 2007, 3(8): 438-441. doi.org/10.1038/nchembio0807-438.", "values": [{"smiles": "COC1=C2C[C@H](C)C[C@H](OC)[C@H](O)[C@@H](C)/C=C(/C)[C@H](OC(N)=O)[C@@H](OC)/C=C\\C=C(\\C)C(=O)NC(=CC1=O)C2=O", "Potency": "inactive"}, {"smiles": "CCn1c(=O)c2c(nc(C=Cc3ccc(OC)c(OC)c3)n2C)n(CC)c1=O", "Potency": "inactive"}, {"smiles": "O=C(/C=C/c1ccccc1)NCCO", "Potency": "14.6 µM (active)"}, {"smiles": "Cc1cccc(-c2nn3c(c2-c2ccnc4ccc(C(N)=O)cc24)CCC3)n1", "Potency": "inactive"}, {"smiles": "CC1=C(C(=O)O)N2C(=O)[C@@H](NC(=O)[C@H](N)c3ccc(O)cc3)[C@H]2SC1", "Potency": "inactive"}, {"smiles": "Clc1cc2c(NC3CCCC3)nnc(-c3ccncc3)c2cc1Cl", "Potency": "inactive"}, {"smiles": "NC(=O)c1cccc2cn(-c3ccc([C@@H]4CCCNC4)cc3)nc12", "Potency": "inactive"}, {"smiles": "CC(=O)OCC(=O)Nc1cc(C#N)cc(NC(=O)COC(C)=O)c1Cl", "Potency": "inactive"}, {"smiles": "Cc1nnc(C(=O)NC(C)(C)c2nc(C(=O)NCc3ccc(F)cc3)c(O)c(=O)n2C)o1", "Potency": "inactive"}, {"smiles": "CC(=O)Nc1nc(C)c(-c2ccc(Cl)c(S(=O)(=O)NCCO)c2)s1", "Potency": "25.1 µM (active)"}, {"smiles": "N#Cc1ccc(COC[C@H]2O[C@@H](n3c(NCc4ccc(Cl)c(Cl)c4)nc4c(N)ncnc43)[C@H](O)[C@@H]2O)cc1", "Potency": "inactive"}, {"smiles": "CC(=O)N[C@H]1[C@H]([C@H](O)[C@H](O)CO)OC(C(=O)O)=C[C@@H]1N=C(N)N", "Potency": "inactive"}, {"smiles": "CCOc1ccn(-c2ccc(F)cc2)c(=O)c1C(=O)Nc1ccc(Oc2ccnc(N)c2Cl)c(F)c1", "Potency": "14.1 µM (active)"}, {"smiles": "Nc1nc2c(c(=O)[nH]1)N(C=O)[C@H](CNc1ccc(C(=O)N[C@@H](CCC(=O)O)C(=O)O)cc1)CN2", "Potency": "inactive"}, {"smiles": "O=C1Nc2ccc(I)cc2/C1=C/c1cc(Br)c(O)c(Br)c1", "Potency": "inactive"}, {"smiles": "N/C(=N\\N=C\\c1ccc(Cl)cc1)N/N=C/c1ccc(Cl)cc1", "Potency": "inactive"}, {"smiles": "CN1CC(=O)N2[C@H](c3ccc4c(c3)OCO4)c3[nH]c4ccccc4c3C[C@@H]2C1=O", "Potency": "inactive"}, {"smiles": "Oc1ccc(C2CCN(c3ccnc4ccccc34)CC2)cc1O", "Potency": "inactive"}, {"smiles": "CO/N=C(/C(=O)N[C@@H]1C(=O)N2C(C(=O)OCOC(=O)C(C)(C)C)=C(C)CS[C@H]12)c1csc(N)n1", "Potency": "inactive"}, {"smiles": "O=c1ccn([C@@H]2O[C@H](CO)[C@H](O)[C@@H]2F)c(=O)[nH]1", "Potency": "inactive"}, {"smiles": "CC(C)(C)NC[C@H](O)COc1cccc2c1CCCC2=O", "Potency": "inactive"}, {"smiles": "CCOC(=O)c1ccc(O)c(O)c1", "Potency": "inactive"}, {"smiles": "CN1CCCN(C(c2ccccc2)c2ccc(Cl)cc2)CC1", "note": "(stereo not given)", "Potency": "23.1 µM (active)"}, {"smiles": "C[C@@H]1CC(=O)NN=C1c1ccc(NN=C(C#N)C#N)cc1", "Potency": "inactive"}, {"smiles": "CCCCCCCCCCCC1=C(O)C(=O)C=C(O)C1=O", "Potency": "inactive"}, {"smiles": "CCCCCCCCCCCCCCCCCCCCCCO", "Potency": "inactive"}, {"smiles": "CN[C@H]1CCc2cc(OC)c(OC)c(OC)c2-c2ccc(OC)c(=O)cc21", "Potency": "0.0891 µM (active)"}, {"smiles": "CNCCCC12CCC(c3ccccc31)c1ccccc12", "Potency": "23.1 µM (active) and 25.1 µM (active)"}, {"smiles": "O=C(CCCc1ccc2cccnc2n1)NCc1cc(-c2ccc(F)c(C(F)(F)F)c2)no1", "Potency": "inactive"}, {"smiles": "CCC(C)(Oc1ccc(C2(c3ccc(OC(C)(CC)C(=O)O)cc3)CCCCC2)cc1)C(=O)O", "note": "(stereo not given)", "Potency": "inactive"}, {"smiles": "OCCCc1ccccc1", "Potency": "inactive"}, {"smiles": "COc1ccc(COc2ccc(Cc3cnc(N)nc3N)cc2OC)cc1", "Potency": "inactive"}, {"smiles": "Oc1ccc(C2CNCCc3c2cc(O)c(O)c3Cl)cc1", "note": "(stereo not given)", "Potency": "inactive"}, {"smiles": "Cc1oc(=O)oc1CN1CCN(c2cc3c(cc2F)c(=O)c(C(=O)O)c2n3C(C)S2)CC1", "note": "(stereo not given)", "Potency": "inactive"}, {"smiles": "COc1cc(C(C)C)c2c(c1)S(=O)(=O)N(COc1cc(=O)n3cccc(OCCN4CCCCC4)c3n1)C2=O", "Potency": "17.8 µM (active)"}, {"smiles": "COc1cc(N)c(Cl)cc1C(=O)NC1CCN(Cc2ccccc2)CC1", "Potency": "inactive"}, {"smiles": "O=C(O)c1nc(=O)[nH]c(=O)[nH]1", "Potency": "inactive"}, {"smiles": "O=C(NOCC(O)CO)c1cc(Br)c(F)c(F)c1Nc1ccc(I)cc1F", "note": "(stereo not given)", "Potency": "15.8 µM (active)"}, {"smiles": "CCNC(=O)NCc1cccc(Cl)c1", "Potency": "inactive"}, {"smiles": "Cc1c(NC(=O)c2cccnc2)c(=O)n(-c2ccccc2)n1C", "Potency": "inactive"}]}]}
